Results on five molecules are retold here after PubChem BioAssay (NCATS).

Inconclusive results are not listed. Calls of active or inactive are those of the source. Unless noted, the call rests on the fitted dose curve; in most records, active means well fitted curve in either direction with a large enough effect (not every such curve was filed as active); inconclusive means small, poorly fitted or top-dose-only effect, or another doubt; inactive means flat fitted curve, though single readings scatter. Bounds are passed on as bounds.

Experiment [1] in a line: AP1 Signaling Pathway (AID 357).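 Further: ME-180 reporter cells stimulated with EGF at its EC50 level; on the % scale 0 is the no-effect control and ±100 the full control effect.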 The gist of the method: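 Beta-lactamase reporter under AP-1 response element, ME-180 background. Stimulus: EC50 EGF. Compound exposure 5 h, 37 °C. Detection: CCF4, 2.5 h RT, 460/530 nm. Values: AC50 from titration.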
Experiment [2] has as its target Cytochrome P450 1A2 (Homo sapiens) (UniProt P05177). The experiment in a line: p450-cyp1a2 (AID 410; calls by dose curve). The gist of the method:
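Read-out is luminescence from luciferin produced by CYP1A2 demethylation of Luciferin-ME (100uM, at Km). Detection reagent stopped the 60 min NADPH-dependent reaction; signals were normalized to 57 uM furafylline.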

Experiment [3] is described as follows: NFAT Signaling Pathway (AID 444).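 Further: carbachol stimulus at about its EC50 of 1 µM final; on the % scale 0 is the no-effect control and ±100 the full control effect.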 The note with it: Jurkat NFAT-bla M1, carbachol, beta-lactamase ratio, 5 h; at 17.2 µM (top of the series). The gist of the method: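 Jurkat cells carrying an NFAT-driven β-lactamase reporter and co-transfected muscarinic M1 receptor were treated with compound plus carbachol (1 uM final, an EC50 level) for 5 h at 37 °C. CCF4 loading followed for 1 h at RT; 460/530 nm ratio gave %activity.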

A short description of experiment [4]: Stat Signaling Pathway (AID 446).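 Further: ME-180 cervical cancer cells given 40 pM IL-6 alongside compound; SIE-controlled beta-lactamase reporter measured as 460/530 nm FRET emission ratio; on the % scale 0 is the no-effect control and ±100 the full control effect.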 The gist of the method: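 FRET read-out (405 nm excitation, 460/530 nm emission) of a beta-lactamase reporter under a STAT-inducible element in ME-180 cervical carcinoma cells. Cells with compound receive 40 pM IL-6 for 5 h. Values are normalised to AC90 stimulation and AC90 JAK-inhibitor controls.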
Experiment [5] addresses Glucocorticoid receptor (Homo sapiens) (UniProt P04150). Description: GR-GFP Redistribution (AID 450;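 active means compounds whose dose series gives a full or clear partial fitted curve of increased nuclear translocation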; further: potency means the concentration at half of the fitted maximal effect). The conditions noted are these: U2OS GR-GFP nuclear translocation, laser cytometry, 2 h.
Experiment [6] has the same target. The experiment in a line: GR-EFC Redistribution (AID 451; calls by dose curve; further: potency means the concentration at half of the fitted maximal effect). The conditions noted are these: CHO-K1 GR-EFC translocation, beta-gal luminescence, 2 h. The gist of the method:
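CHO-K1 cells stably expressing nuclear-localized β-gal enzyme acceptor and GR fused C-terminally to the enzyme donor fragment; ligand-driven nuclear translocation restores β-gal by complementation. Compounds titrated up to 46 uM final, 2 h at 37 °C; luminescence read.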

In experiment [7] the target is Mitogen-activated protein kinase 10 (Mus musculus) (UniProt Q61831). Description: JNK3 AlphaScreen Assay (AID 530).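 Further: kinase came from lysate of stimulated human HepG2 cells; signal reports phosphorylation of biotinylated GST-cJun 1-79 at Ser73 with 10 µM ATP; on the % scale 0 is the no-effect control and ±100 the full control effect.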 The gist of the method:
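Biotinylated GST-cJun(1-79) served as substrate for JNK3 in HepG2 lysates stimulated with IL-1beta and TNF-alpha. ATP was 10 uM final, pH 7.6. Ser73 phosphorylation was quantified by AlphaScreen (680 nm excitation).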

For experiment [8], the target named is 3',5'-cyclic-AMP phosphodiesterase 4B (Homo sapiens) (UniProt Q07343). The experiment in a line: qHTS Assay for Inhibitors of PDE-IV (AID 607; active means well fitted activation curve with a large enough effect in the main read-out, with a control signal flat, not every such curve was filed as active; further: % of control where 0% means no effect). The gist of the method: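 Cell-based read-out of cAMP via a modified cyclic nucleotide-gated channel and membrane potential dye (535/590 nm) in HEK293 cells expressing PDE4 endogenously. Compounds tested up to 22.9 uM final; 100 uM RO 20-1724 reference.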

Experiment [9] is described as follows: qHTS Assay for Lipid Storage Modulators (AID 1519; calls by dose curve). The conditions noted are these: Drosophila S3 cells, BODIPY lipid droplet/cell ratio, laser cytometry, cells loaded with oleic acid; for activity change, negative = inhibition: at 25.7 µM (top of the series). The gist of the method:
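Cells seeded at 5,000 per well were treated with compounds over a concentration series and loaded with oleic acid (400 uM, as added). Lipid droplet fluorescence (488 nm excitation, 500-530 nm channel) was read by laser-scanning cytometry and normalized to 20 uM Triacsin C.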

The target of experiment [10] is Ubiquitin carboxyl-terminal hydrolase 1 (Homo sapiens) (UniProt O94782). Description: Inhibitors of USP1/UAF1: Pilot qHTS (AID 504865; active means well fitted curve in the direction sought with a large enough effect; an effect the other way counts as inactive or inconclusive;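 further: rhodamine fluorescence freed from ubiquitin-rhodamine substrate followed over time; top concentration of the series differs between compounds; on the % scale 0 is the no-effect control and ±100 the full control effect; nearly all actives have a fitted effect of over 35% in size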). The gist of the method:
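Kinetic fluorescence assay: 1nM USP1/UAF1, 15 min compound preincubation, then 150nM Ub-Rho; 480/540 nm.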

For experiment [11], the target named is Luciferin 4-monooxygenase (Photinus pyralis) (UniProt P08659). The experiment in a line: Biochemical firefly luciferase enzyme assay for NPC (AID 624030; active means well fitted curve in the direction sought with a large enough effect; an effect the other way counts as inactive or inconclusive;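 further: purified P. pyralis luciferase at 10 nM with luciferin and ATP substrate; 0% = DMSO and -100% = full luciferase inhibition by PTC124 control; nearly all actives have a fitted effect of over 70% in size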). The gist of the method:
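Counter-screen for direct inhibition of the luciferase enzyme by approved-drug library compounds, run at 10 nM enzyme in 50 mM Tris acetate (final). Luminescence was read within 5 min of enzyme-buffer addition and normalized to PTC124 versus DMSO (0%).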

A short description of experiment [12]: S16 Schwann cell PMP22 intronic element firefly luciferase assay (AID 624032; active means well fitted curve in the direction sought with a large enough effect; an effect the other way counts as inactive or inconclusive;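 further: plate controls were DMSO for no effect and PTC124 positive control mean for full effect; nearly all actives have a fitted effect of over 30% in size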). The gist of the method:
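Rat S16 Schwann cells stably carrying a PMP22 intronic element-driven Fluc reporter were seeded overnight, then exposed to compounds for 24 h at 37 °C. Luminescence was normalized to PTC124 (positive control) and DMSO (0% activity).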

Experiment [13] in a line: qHTS profiling for inhibitors of Plasmodium falciparum proliferation (AID 504749; active means well fitted curve in the direction sought with a large enough effect; an effect the other way counts as inactive or inconclusive;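 further: 0% = DMSO vehicle and full inhibition = artemisinin control; nearly all actives have a fitted effect of over 60% in size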). The note with it: P. falciparum in erythrocytes, SYBR Green DNA, 72 h, at 12.8 µM (top of the series). The gist of the method:
(§1)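 Fluorescence of SYBR Green-bound parasite DNA, read at 485/535 nm, served as the growth measure. Infected erythrocytes were cultured with compound 72 h; artemisinin (0.29 uM) and DMSO wells defined the normalization range.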

The test system of the next experiment is C2A. Described as above. The note with it: P. falciparum in erythrocytes, SYBR Green DNA, 72 h; series mostly up to 28.7 µM. The gist of the method: as §1
The subject of the next experiment is CP185. Described as above. The note with it: P. falciparum in erythrocytes, SYBR Green DNA, 72 h; series mostly up to 28.7 µM. The gist of the method: as §1
Another experiment concerns FAB9. The description is as above. The conditions noted are these: P. falciparum in erythrocytes, SYBR Green DNA, 72 h; series mostly up to 28.7 µM. The gist of the method:
as §1

Where [14] appears, read: measured here: cell count channel max response.
Setting [15] is: measured here: lipid channel max response.

Ubiquitin carboxyl-terminal hydrolase 1 (Homo sapiens), sequence (O94782 whole entry, looked up): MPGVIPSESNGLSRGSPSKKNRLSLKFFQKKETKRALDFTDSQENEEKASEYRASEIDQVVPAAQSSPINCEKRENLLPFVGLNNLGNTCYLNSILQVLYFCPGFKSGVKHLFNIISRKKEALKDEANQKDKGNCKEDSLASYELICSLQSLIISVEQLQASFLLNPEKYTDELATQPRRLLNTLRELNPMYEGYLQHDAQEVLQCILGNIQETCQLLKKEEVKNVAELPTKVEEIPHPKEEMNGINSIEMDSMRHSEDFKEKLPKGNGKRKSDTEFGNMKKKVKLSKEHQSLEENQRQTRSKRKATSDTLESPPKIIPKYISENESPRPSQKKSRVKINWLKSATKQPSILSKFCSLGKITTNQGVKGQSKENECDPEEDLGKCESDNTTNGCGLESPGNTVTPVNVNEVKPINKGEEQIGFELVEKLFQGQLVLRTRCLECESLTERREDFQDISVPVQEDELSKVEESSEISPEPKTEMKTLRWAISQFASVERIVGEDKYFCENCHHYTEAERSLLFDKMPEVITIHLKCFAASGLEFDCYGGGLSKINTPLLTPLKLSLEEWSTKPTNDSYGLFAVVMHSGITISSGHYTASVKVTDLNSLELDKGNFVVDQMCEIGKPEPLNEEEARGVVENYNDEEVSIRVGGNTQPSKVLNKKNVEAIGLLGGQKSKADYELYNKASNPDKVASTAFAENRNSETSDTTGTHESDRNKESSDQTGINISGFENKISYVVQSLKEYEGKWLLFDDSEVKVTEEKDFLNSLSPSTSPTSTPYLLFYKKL
3',5'-cyclic-AMP phosphodiesterase 4B (Homo sapiens), sequence (Q07343 whole entry, looked up): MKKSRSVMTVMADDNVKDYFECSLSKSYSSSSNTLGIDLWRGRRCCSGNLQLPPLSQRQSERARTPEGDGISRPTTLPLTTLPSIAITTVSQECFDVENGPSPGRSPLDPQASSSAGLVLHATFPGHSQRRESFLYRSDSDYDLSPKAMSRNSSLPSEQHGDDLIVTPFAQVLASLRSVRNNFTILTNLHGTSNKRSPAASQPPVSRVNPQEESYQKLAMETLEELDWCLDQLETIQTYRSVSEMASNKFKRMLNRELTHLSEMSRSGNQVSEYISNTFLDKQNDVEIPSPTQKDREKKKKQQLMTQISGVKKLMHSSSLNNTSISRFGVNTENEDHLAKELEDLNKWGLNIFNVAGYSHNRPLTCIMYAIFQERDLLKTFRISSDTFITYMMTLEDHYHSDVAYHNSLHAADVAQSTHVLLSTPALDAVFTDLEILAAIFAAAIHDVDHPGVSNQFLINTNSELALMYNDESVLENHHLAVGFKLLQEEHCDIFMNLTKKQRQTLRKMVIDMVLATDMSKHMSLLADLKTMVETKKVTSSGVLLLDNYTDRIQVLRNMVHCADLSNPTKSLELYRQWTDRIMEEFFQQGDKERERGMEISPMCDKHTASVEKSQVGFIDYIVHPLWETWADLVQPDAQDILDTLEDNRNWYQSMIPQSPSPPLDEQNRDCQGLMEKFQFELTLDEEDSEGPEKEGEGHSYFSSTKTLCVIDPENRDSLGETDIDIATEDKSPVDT
Cytochrome P450 1A2 (Homo sapiens), sequence (P05177 whole entry, looked up): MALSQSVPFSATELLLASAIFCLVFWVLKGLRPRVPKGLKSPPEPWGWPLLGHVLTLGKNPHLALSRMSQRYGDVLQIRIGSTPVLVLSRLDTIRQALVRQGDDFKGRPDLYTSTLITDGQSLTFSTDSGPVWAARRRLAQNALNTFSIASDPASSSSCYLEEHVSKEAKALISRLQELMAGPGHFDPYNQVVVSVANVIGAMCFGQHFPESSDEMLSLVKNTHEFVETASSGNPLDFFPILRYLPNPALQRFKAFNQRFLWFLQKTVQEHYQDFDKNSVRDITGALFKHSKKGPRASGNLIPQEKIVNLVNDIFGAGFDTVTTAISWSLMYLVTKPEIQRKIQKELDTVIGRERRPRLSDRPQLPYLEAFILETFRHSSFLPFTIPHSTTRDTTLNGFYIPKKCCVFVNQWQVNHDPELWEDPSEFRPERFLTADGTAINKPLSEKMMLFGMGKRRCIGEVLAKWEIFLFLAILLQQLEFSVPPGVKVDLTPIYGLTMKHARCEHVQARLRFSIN
Glucocorticoid receptor (Homo sapiens), sequence (P04150 whole entry, looked up): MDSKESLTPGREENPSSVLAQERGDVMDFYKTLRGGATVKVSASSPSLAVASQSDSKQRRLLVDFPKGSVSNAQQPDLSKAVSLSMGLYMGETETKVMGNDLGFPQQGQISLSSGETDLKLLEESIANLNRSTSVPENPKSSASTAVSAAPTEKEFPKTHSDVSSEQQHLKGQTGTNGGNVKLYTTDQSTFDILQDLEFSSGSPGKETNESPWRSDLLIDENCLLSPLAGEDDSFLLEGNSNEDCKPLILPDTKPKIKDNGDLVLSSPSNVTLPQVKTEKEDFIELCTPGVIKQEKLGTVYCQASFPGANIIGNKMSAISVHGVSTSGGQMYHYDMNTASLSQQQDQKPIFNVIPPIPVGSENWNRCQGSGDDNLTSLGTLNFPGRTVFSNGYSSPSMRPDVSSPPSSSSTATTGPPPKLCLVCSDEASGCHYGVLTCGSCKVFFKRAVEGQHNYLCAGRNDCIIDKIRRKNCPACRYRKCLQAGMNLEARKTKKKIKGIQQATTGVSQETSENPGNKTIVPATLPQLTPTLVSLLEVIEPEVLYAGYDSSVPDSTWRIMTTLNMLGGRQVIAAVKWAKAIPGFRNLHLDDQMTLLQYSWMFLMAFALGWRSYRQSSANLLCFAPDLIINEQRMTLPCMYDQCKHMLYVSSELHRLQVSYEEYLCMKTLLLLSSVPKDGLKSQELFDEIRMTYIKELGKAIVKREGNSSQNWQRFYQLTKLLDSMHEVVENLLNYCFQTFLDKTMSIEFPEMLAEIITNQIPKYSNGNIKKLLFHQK
Luciferin 4-monooxygenase (Photinus pyralis), sequence (P08659 whole entry, looked up): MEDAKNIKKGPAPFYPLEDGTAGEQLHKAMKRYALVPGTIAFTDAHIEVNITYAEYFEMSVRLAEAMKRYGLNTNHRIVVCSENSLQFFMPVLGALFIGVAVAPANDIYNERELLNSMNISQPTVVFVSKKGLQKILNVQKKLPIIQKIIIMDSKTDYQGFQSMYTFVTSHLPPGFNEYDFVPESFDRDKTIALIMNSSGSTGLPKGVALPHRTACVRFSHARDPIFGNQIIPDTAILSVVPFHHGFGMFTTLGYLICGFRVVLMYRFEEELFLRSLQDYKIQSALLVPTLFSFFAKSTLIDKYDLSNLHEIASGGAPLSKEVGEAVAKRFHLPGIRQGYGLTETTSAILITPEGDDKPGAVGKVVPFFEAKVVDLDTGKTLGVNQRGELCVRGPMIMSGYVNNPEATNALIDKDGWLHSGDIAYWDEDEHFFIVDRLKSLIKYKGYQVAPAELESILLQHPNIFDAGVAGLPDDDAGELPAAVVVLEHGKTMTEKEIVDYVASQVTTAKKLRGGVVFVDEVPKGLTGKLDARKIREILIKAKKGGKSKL

For the molecule `CCN1C[C@@]2(COC)CC[C@H](OC)[C@]34[C@@H]1[C@]1(OCO[C@@]15C[C@@H](OC)C1C[C@H]3[C@H]5[C@@H]1OC)[C@H](O)[C@@H]24`, the result in experiment [1], in experiment [4] and in [7] was inactive. Moreover, the Potency entry in [2], in experiment [8] and in experiment [10] was “inactive” in each case. For the same molecule, the activity change, negative = inhibition in experiment [3] is -1.05% (inactive); in experiment [9] it was -0.879% (inactive). Moreover, the Potency in [5] and in [6] was > 20.6 µM (inactive) throughout. In addition, the values for the max response in [9] (setting [14]) and in experiment [9] (setting [15]) were -14.7% and -15%, respectively.

`CC(=O)N[C@@H]1CCSC1=O`: the outcome in experiment [1], in experiment [4] and in experiment [7] was inactive. Further, the Potency entry in [2], in [8], in experiment [10] and in experiment [11] was “inactive” in each case. Further, the activity change, negative = inhibition in experiment [3] is -13% (inactive); in [9] it was 1.07% (inactive). Further, the Potency in experiment [5] and in [6] was > 20.6 µM (inactive) in each case. Further, the max response in experiment [9] (setting [14]) is -9.82%; in [9] (setting [15]), -4.81%.

As for `C[C@@]12CCC(=O)C=C1C=C[C@H]1[C@H]3CC[C@](O)(CCC(=O)O)[C@]3(C)CC[C@@H]12`, the molecule was classed as inactive in experiment [1], in experiment [4] and in experiment [7]. The Potency result (in experiment [2]; in experiment [8]; in experiment [10]; in experiment [11]; in experiment [12]; in the experiment on C2A) was “inactive” in each case. Besides, the Potency entry with CP185 and with FAB9 was “inactive” throughout. The activity change, negative = inhibition was -1.71% (inactive) in experiment [3] and -0.688% (inactive) in experiment [9]. Moreover, the Potency in [5] was > 20.6 µM (inactive). Also, the max response in experiment [9] (setting [14]) is -7.2%; in [9] (setting [15]) it was -8.17%. Moreover, the results for the activity, negative = inhibition in experiment [13] (parasite line A) and in experiment [13] (parasite line B) were 9.22% (inactive) and 6.42% (inactive), respectively.

As to `CC(C)[C@@]1(NC(=O)[C@@H]2C[C@H]3c4cccc5[nH]cc(c45)C[C@@H]3N(C)C2)O[C@]2(O)[C@H]3CCCN3C(=O)[C@H](Cc3ccccc3)N2C1=O`, the outcome in experiment [1] and in experiment [4] was inactive. In addition, the Potency result in experiment [2], in experiment [8] and in [10] was “inactive” throughout. In addition, the activity change, negative = inhibition was 1.85% (inactive) in experiment [3] and -1.27% (inactive) in experiment [9]. Also, the Potency in experiment [5] and in experiment [6] was > 20.6 µM (inactive) in each case. Further, the max response in experiment [9] (setting [14]) worked out at 6.35%; in experiment [9] (setting [15]) it was 5.89%.

As to `COc1cc2c3cc1Oc1cc(ccc1O)C[C@@H]1c4c(cc(OC)c(O)c4Oc4cccc(c4)C[C@H]3N(C)CC2)CC[N+]1(C)C`, the result in experiment [1], in experiment [4] and in [7] was inactive. For the same molecule, the Potency entry in experiment [2], in [8] and in experiment [10] was “inactive” in each case. The activity change, negative = inhibition in experiment [3] is -7.53% (inactive); in [9], 0.776% (inactive). Further, the Potency in experiment [5] and in [6] was > 20.6 µM (inactive) throughout. In addition, the max response in experiment [9] (setting [14]) was found to be 15.7%; in experiment [9] (setting [15]) it was 13.7%.
